Source: PubChem BioAssay (National Center for Advancing Translational Sciences (NCATS))
KDM5B inh = KDM5B demethylase inhibition; Q9UGL1; KDM5B demethylase, FDH-coupled NADH fluorescence (FDH is formaldehyde dehydrogenase); Potency, µM (series often up to 57.7 µM), actives largely listed as inhibitors; 220,000 tested, 2.6% active; AID 1347165; note: nearly all actives have a fitted effect of over 70% in size
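Measured: NADH fluorescence change, 30 min, RT. System: KDM5BΔAP 200 nM final, H3K4me3 peptide, α-KG, Fe(II), ascorbate, NAD⁺ plus FDH, pH 7.5 HEPES. Compounds: titrated, 10 min pre-incubation with enzyme.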
SNCA viab count = cell viability loss counter-screen; HEK-293-SNCA-luc viability, GF-AFC fluorescence, 24 h; Potency, µM (titrated, usually from 57.1 µM), usual class: cytotoxic; 150,000 tested, 0.12% active; AID 1671193; note: nearly all actives have a fitted effect of over 30% in size
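Cytotoxicity counterscreen: after 24 h compound treatment of genome-edited SNCA-luciferase HEK-293 cells, live-cell protease substrate GF-AFC read by fluorescence after 30 min; activity scaled between DMSO (0%) and medium-only (-100%), curves Hill-fitted.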
IP6K1 inhibitor = blocks human inositol hexakisphosphate kinase 1. Q92551. IP6K1 kinase, ADP-Glo luminescence, 2 h; active compounds read low. activity change, % (series mostly up to about 58 µM). 140,000 tested, 0.81% active. AID 1645851; in the data active = activity change below about -25%
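ADP-Glo luminescence measures ADP made by human IP6K1 during a 2 h RT reaction with ATP/IP6 (mix at 1.3 mM/130 uM); top library doses 57.5 and 19.1 uM final.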
SNCA expr inh = reduces expression of the alpha-synuclein gene. Potency, µM (top dose mostly 57.2 µM), most hits filed as inhibitors. 140,000 tested, 0.17% active. HEK-293 SNCA-luciferase knock-in, luminescence, 24 h; note: nearly all actives have a fitted effect of over 45% in size
A number is an active result; . = inactive; ? = inconclusive; / = no result given; ! = not confirmed by another sample; [ ] = dose if it differs, or a comment. An excerpt weighted towards active compounds, which were near 2.8% of everything screened. Unless noted, calls come from the whole dose curve; as a rule, active = well fitted curve in the direction sought with a large enough effect; inconclusive = small, poorly fitted or top-dose-only effect, or another doubt; inactive = no such curve, though single readings can be large; an effect the other way counts as inactive or inconclusive.

SMILES	KDM5B inh	SNCA viab count	IP6K1 inhibitor	SNCA expr inh
O=C(Nc1ccccc1)NC1CCN(c2nc3ncccc3o2)CC1	25µM!	.	.	.
CCOC(=O)[C@@H]1CN(C(=O)C(C)C)[C@H]2c3ccc(OC)cc3O[C@@H]12	/	/	.	/
CCOc1ccc(C2Cn3nnc(-c4nc(-c5ccccc5)no4)c3CO2)cc1 (stereo not drawn)	28.2µM	.	.	.
O=C(NCc1cccnc1)c1nc(-c2cc(Cl)cc(Cl)c2)c2ccccn12	.	.	.	.
COCCn1cnc2ccc(N3CCCC3)nc2c1=O	31.6µM	.	.	.
CCc1cccc(NC(=O)N2CCc3c(c4cc(F)ccc4n3C)C2)c1	25µM	.	.	?
CCCN(Cc1ccc(OC)cc1)Cc1cc(=O)oc2ccc(C)cc12	.	/	/	/
Cc1cc(C)cc(N(CCC#N)C(=O)COC(=O)c2csc(NCc3ccccc3)n2)c1	.	/	/	/
COc1nccnc1NC1CCN(C(=O)COc2ccccc2C)CC1	32µM	.	.	.
CCNC(=O)c1cccnc1OC1CCN(Cc2ccccn2)C1 (stereo not drawn)	20µM	.	.	.
Cc1ccc2c(C(=O)NCc3ccccc3C(F)(F)F)cc(NC(=O)C(C)C)cc2n1	25µM	.	.	.
CCc1c(C(=O)Nc2cccc(OC)c2)cnn1-c1ccc(OC)nn1	.	/	/	/
CCc1noc(-c2ccn3c(CNC(=O)Cc4c[nH]c5ccccc45)nnc3c2)n1	?	.	.	.
CN(C)C[C@@H]1CN(c2ncccn2)C[C@H]1NC(=O)NCCc1ccccc1	?	.	.	.
COc1ccc(CCc2nc3nccc(-c4ccc5c(c4)OCCCO5)n3n2)cc1OC	?	.	.	.
CCC(=O)Nc1ccc(-c2c(-c3cc(OC)cc(OC)c3)nn(-c3ccc(C)cc3)c2OC(C)=O)cc1	28µM	.	.	.
Cc1cc(F)ccc1-c1[nH]nc2ncc(-c3cn[nH]c3)nc12	28µM	.	.	?
Cc1cc(/C=C/C(=O)c2ccc(O)c(CCCl)c2)cc(C)c1OC(F)F	.	/	/	/
O=C(NCc1ccccc1)c1ccc2nnc(-c3cccnc3)n2c1	/	.	.	25.1µM
Cc1cc(C[C@@H]2COC[C@@H]2NC(=O)c2cnn3ccccc23)on1	28.2µM	.	.	.
COCCn1cnnc1SCc1ccc(Br)cc1	.	/	/	/
CCCN1CCN(C(=O)Cn2c(C)ccc(NC(=O)Nc3ccccc3)c2=O)CC1	25µM	.	.	.
O=C1CN(C(=O)c2cnc3ccccn3c2=O)CCN1Cc1ccc(F)cc1	28µM	.	.	.
Cc1ccc(CN2CCc3nc(C(=O)Nc4ccc(Cl)cc4)oc3CC2)cc1	35.5µM	.	.	.
COc1ccc2c(c1)CCN=C2C[C@H]1CN(C(=O)Cc2cccs2)CC[C@H]1CC(=O)O	35.5µM	.	.	.
SMILES	KDM5B inh	SNCA viab count	IP6K1 inhibitor	SNCA expr inh
Fc1cccc(NC(=S)NCc2cccs2)c1	.	/	/	/
COc1ccc(-c2nnc3ccc(NCCc4ccccn4)nn23)nc1	40µM	.	.	.
CC(NC(=S)NCCc1ccccc1)c1ccc(C(C)(C)C)cc1 (stereo not drawn)	.	/	/	/
Cc1c(Cl)cccc1NC(=O)NCc1c(-n2cccc2)sc2c1CCCC2	.	.	.	.
COCC(=O)N1C[C@H](NC(=O)C(=O)c2cccn2C)[C@@H](C2CC2)C1	.	.	.	.
COc1ccc(-c2noc([C@@H]3CCCN3C(=O)Cc3ccc(C)cc3)n2)cc1OC	31.6µM	?	.	.
COc1ccc(-c2nc(-c3nnn4c3COC(c3ccc(C)cc3)C4)no2)cc1OC (stereo not drawn)	14µM	.	.	.
CN(C)c1nc2c(c(=O)[nH]1)CCN(Cc1ccc(F)cc1F)CC2	.	.	.	.
CCOc1cccc(/C=C2/Cc3c(O)cccc3C2=O)c1	.	/	/	/
Cc1noc2c(NCC3CCOCC3)cc(-c3ccc(F)cc3)nc12	?	.	.	?
COCCn1cnc2ccc(OCC3CC3)nc2c1=O	.	.	.	?
O=C(NCC(=O)N1CCN(c2ccccn2)CC1)c1cc2ccccc2[nH]1	14µM	.	.	.
COc1cccc(CC(=O)N[C@@H]2CN(c3ncccn3)C[C@H]2CO)c1	25.1µM	.	.	.
c1cncc(CN2CCC(C3CCN(Cc4ccc[nH]4)C3)CC2)c1 (stereo not drawn)	14µM	.	.	.
COc1ccc(-c2noc([C@@H]3CCCN3C(=O)Cc3ccccc3C)n2)cc1OC	28.2µM	.	.	.
Cc1ccc(-c2ccc(CCC(=O)N[C@@H]3CCOC[C@H]3OCC(=O)O)o2)cc1	28µM	.	.	.
Cc1cc(=O)oc2cc(OCC(=O)NCc3cccs3)ccc12	.	/	/	/
